Activity calls are given as the source filed them. The call rests on the fitted dose curve.
The molecules below were run against Guanidinoacetate N-methyltransferase (Homo sapiens) (UniProt Q14353) (assay: Confirmatory Screen for Target Class Profiling of Small Molecule Inhibitors of Methyltransferases (AID 1745852; on activity change, negative = inhibition: on the % scale 0 is the no-effect control and ±100 the full control effect)). Conditions: MTase-Glo luminescence, SAH detection, recombinant enzyme; activity change, negative = inhibition: at 57.3 µM (top of the series) unless noted; series mostly up to 57.3 µM.
Potency means the concentration at half of the fitted maximal effect.

For `CC(C)c1nc(-c2ccc(NC(=O)Nc3cccc(C(F)(F)F)c3)c3ccccc23)c2c(N)nccn12`, which activity change, negative = inhibition is on record?
Its activity change, negative = inhibition is -2.79%.

For `Cc1ccc([N+](=O)[O-])cc1S(=O)(=O)N(C)/N=C/c1cnc2ccc(Br)cn12`, which Potency is on record?
Its Potency is 30.4 µM (active).

With `C=C1C(=O)OC2/C=C(\CO)CC/C=C(\C=O)CC(OC(=O)CC(C)C)C12` (centres undefined) as the molecule, how does the activity change, negative = inhibition read?
The activity change, negative = inhibition was -0.648%.

How did the activity change, negative = inhibition turn out when `CC(C)c1cccc2c(-c3ccccc3)cc(-c3ccc(-c4ccc(C(=O)O)cc4)[nH]3)nc12` was run?
Its activity change, negative = inhibition is -5%.

How did the activity change, negative = inhibition turn out when `COc1cc2c(cc1O)CC[C@H]1[C@@H]2CC[C@]2(C)[C@H](O)CC[C@@H]12` was run?
Its activity change, negative = inhibition is 0.377%.

For `CN(C)c1nc(NC2CCC(NC(=O)c3ccc(F)c(F)c3)CC2)nc2ccccc12` (centres undefined), which activity change, negative = inhibition is on record?
The activity change, negative = inhibition was 0.153%.

With `NC[C@@](O)(c1ccc(Cl)cc1)c1ccc(-c2cn[nH]c2)cc1` as the molecule, how does the activity change, negative = inhibition read?
The activity change, negative = inhibition was 0%.

How did the activity change, negative = inhibition turn out when `CC1=CC(=O)CC(C)(C)C1CCC(C)O[C@@H]1O[C@H](CO[C@@H]2OC[C@@H](O)[C@H](O)[C@H]2O)[C@@H](O)[C@H](O)[C@H]1O` (some centres undefined) was run?
The activity change, negative = inhibition was 0% [at 29.8 µM].

Which activity change, negative = inhibition does the source give for `COc1cc(NC(=O)Nc2cccc(CNC(=O)O[C@H]3CCOC3)c2)ccc1-c1cnco1` here?
Its activity change, negative = inhibition is -0.888%.

How did the Potency turn out when `NC(=O)c1cnc(NCCc2ccc(O)c(Cl)c2)nc1NCc1ccccc1` was run?
Its Potency is 27.1 µM (active).

How did the activity change, negative = inhibition turn out when `N#Cc1cnc2cnc(NCc3cccnc3)cc2c1Nc1ccc(F)c(Cl)c1` was run?
Its activity change, negative = inhibition is -3.05%.

For `CCS(=O)(=O)N1CCN(c2ccc(Nc3ncc(C(N)=O)c(NC4CC4)n3)cc2)CC1`, which activity change, negative = inhibition is on record?
The activity change, negative = inhibition was 0%.

With `COc1cc(C(=O)OC[C@H]2O[C@@H](Oc3ccccc3/C=C/C(=O)O)[C@H](O)[C@@H](O)[C@@H]2O)cc(OC)c1OC` as the molecule, how does the activity change, negative = inhibition read?
Its activity change, negative = inhibition is -3.16% [at 29.8 µM].

Which activity change, negative = inhibition does the source give for `CCc1c(-c2ccccc2)c(-c2ccccc2)nn1-c1ccccc1-c1cccc(OCC(=O)O)c1` here?
The activity change, negative = inhibition was 0%.

How did the activity change, negative = inhibition turn out when `O=C(O)c1ccc(CN2CCC(CN[C@@H]3C[C@H]3c3ccccc3)CC2)cc1` was run?
Its activity change, negative = inhibition is -0.127%.

For `CN(c1ccccc1CNc1nc(Nc2ccc3c(c2)CC(=O)N3)ncc1C(F)(F)F)S(C)(=O)=O`, which activity change, negative = inhibition is on record?
Its activity change, negative = inhibition is -2.47%.

With `COc1cc2ncnc(Nc3ccc(F)c(Cl)c3)c2cc1NC(=O)/C=C/CN1CCCCC1` as the molecule, how does the Potency read?
The Potency was 24.1 µM (active).

How did the activity change, negative = inhibition turn out when `Cc1cc(O)c(-c2ccc([C@@H](C)CN(C)C)cc2)c2c1[nH]c(=O)c1sccc12` was run?
The activity change, negative = inhibition was -6.59%.

Which Potency does the source give for `COc1cc2nc(N3CCC(N4CCCCC4)CC3)nc(NC3CCCCCC3)c2cc1OC` here?
The Potency was 42.9 µM (active).

How did the activity change, negative = inhibition turn out when `COc1cc2c(NC3CCN(CC4CCCCC4)CC3)nc(N3CCCN(C(C)C)CC3)nc2cc1OCCCN1CCCCC1` was run?
The activity change, negative = inhibition was -0.195%.

With `C=C1C(=O)OC2C1CCC(=C)C1CC(OC(C)=O)C(=C)C12` (centres undefined) as the molecule, how does the activity change, negative = inhibition read?
The activity change, negative = inhibition was -10.4%.

Which activity change, negative = inhibition does the source give for `CC1(C)CC[C@]2(C(=O)O[C@@H]3O[C@H](CO)[C@@H](O)[C@H](O)[C@H]3O)CC[C@]3(C)C(=CCC4[C@@]5(C)C[C@@H](O)[C@H](O)[C@@](C)(CO)C5CC[C@]43C)C2[C@@H]1O` (some centres undefined) here?
The activity change, negative = inhibition was -0.535% [at 19.1 µM].

With `Oc1ccc(CNc2ccccc2F)c2cccnc12` as the molecule, how does the activity change, negative = inhibition read?
Its activity change, negative = inhibition is 2.39%.

With `C=C(C)C1Cc2cc(C(=O)OC3OC(CO)C(O)C(O)C3O)ccc2O1` (centres undefined) as the molecule, how does the activity change, negative = inhibition read?
The activity change, negative = inhibition was -3.06%.

Which activity change, negative = inhibition does the source give for `CN(C)C/C=C/C(=O)Nc1cccc(C(=O)Nc2ccc(Nc3nccc(-c4cccnc4)n3)cc2)c1` here?
The activity change, negative = inhibition was 0.0986%.

For `CCOC(=O)CCN(C(=O)c1ccc2c(c1)nc(CNc1ccc(C(=N)N)cc1)n2C)c1ccccn1`, which activity change, negative = inhibition is on record?
The activity change, negative = inhibition was 2.12%.

With `CN(C)C/C=C/C(=O)Nc1cccc(C(=O)Nc2cccc(Nc3ncc(Cl)c(-c4c[nH]c5ccccc45)n3)c2)c1` as the molecule, how does the activity change, negative = inhibition read?
Its activity change, negative = inhibition is 1.16%.

Which activity change, negative = inhibition does the source give for `CN1CCN(C(=O)c2ccc3cc(CCNc4ncnc5ccc(C#N)cc45)ccc3c2)CC1` here?
The activity change, negative = inhibition was -3.33%.

How did the activity change, negative = inhibition turn out when `CCN1CCN(Cc2ccc(NC(=O)Nc3ccc(Oc4cc(NC)ncn4)cc3)cc2C(F)(F)F)CC1` was run?
Its activity change, negative = inhibition is 0%.

Which activity change, negative = inhibition does the source give for `CC/C=C\CCO[C@@H]1O[C@H](CO)[C@@H](O)[C@H](O)[C@H]1O` here?
Its activity change, negative = inhibition is 0%.

Which activity change, negative = inhibition does the source give for `CNS(=O)(=O)CC1CCC(N(C)c2ncnc3[nH]ccc23)CC1` (centres undefined) here?
Its activity change, negative = inhibition is -4.35%.

For `Cc1cc(=O)oc2c(C=O)c(O)ccc12`, which Potency is on record?
The Potency was 17.1 µM (active).

Each molecule was assayed against Nicotinamide N-methyltransferase (Homo sapiens) (UniProt P40261) in the same assay as above. Conditions: MTase-Glo luminescence, SAH detection, recombinant enzyme; measured here: NNMT max response; stronger effect = lower value.
Sequence of Nicotinamide N-methyltransferase (Homo sapiens) (P40261 whole entry, looked up): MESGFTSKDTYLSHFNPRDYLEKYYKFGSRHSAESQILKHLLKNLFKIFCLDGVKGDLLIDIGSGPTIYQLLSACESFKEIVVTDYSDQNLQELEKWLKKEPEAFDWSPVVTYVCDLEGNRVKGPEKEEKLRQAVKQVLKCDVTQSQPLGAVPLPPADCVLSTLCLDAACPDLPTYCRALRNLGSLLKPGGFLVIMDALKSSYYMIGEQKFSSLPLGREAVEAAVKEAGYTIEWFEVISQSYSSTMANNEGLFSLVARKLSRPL

With `CC(C)c1nc(-c2ccc(NC(=O)Nc3cccc(C(F)(F)F)c3)c3ccccc23)c2c(N)nccn12` as the molecule, how does the activity read?
Its activity is -2.22%.

With `Cc1ccc([N+](=O)[O-])cc1S(=O)(=O)N(C)/N=C/c1cnc2ccc(Br)cn12` as the molecule, how does the activity read?
Its activity is -33.8%.

With `C=C1C(=O)OC2/C=C(\CO)CC/C=C(\C=O)CC(OC(=O)CC(C)C)C12` (centres undefined) as the molecule, how does the activity read?
The activity was -4.38%.

How did the activity turn out when `CC(C)c1cccc2c(-c3ccccc3)cc(-c3ccc(-c4ccc(C(=O)O)cc4)[nH]3)nc12` was run?
The activity was -16.3%.

Which activity does the source give for `COc1cc2c(cc1O)CC[C@H]1[C@@H]2CC[C@]2(C)[C@H](O)CC[C@@H]12` here?
Its activity is -2.72%.

With `CN(C)c1nc(NC2CCC(NC(=O)c3ccc(F)c(F)c3)CC2)nc2ccccc12` (centres undefined) as the molecule, how does the activity read?
The activity was -27.9%.

With `NC[C@@](O)(c1ccc(Cl)cc1)c1ccc(-c2cn[nH]c2)cc1` as the molecule, how does the activity read?
Its activity is -0.549%.

`CC1=CC(=O)CC(C)(C)C1CCC(C)O[C@@H]1O[C@H](CO[C@@H]2OC[C@@H](O)[C@H](O)[C@H]2O)[C@@H](O)[C@H](O)[C@H]1O` (some centres undefined) was tested. Which activity did it give?
Its activity is 0.168%.

For `COc1cc(NC(=O)Nc2cccc(CNC(=O)O[C@H]3CCOC3)c2)ccc1-c1cnco1`, which activity is on record?
Its activity is -9.19%.

For `NC(=O)c1cnc(NCCc2ccc(O)c(Cl)c2)nc1NCc1ccccc1`, which activity is on record?
The activity was -78.6%.

For `N#Cc1cnc2cnc(NCc3cccnc3)cc2c1Nc1ccc(F)c(Cl)c1`, which activity is on record?
Its activity is -57.3%.

`CCS(=O)(=O)N1CCN(c2ccc(Nc3ncc(C(N)=O)c(NC4CC4)n3)cc2)CC1` was tested. Which activity did it give?
The activity was -70.8%.

Which activity does the source give for `COc1cc(C(=O)OC[C@H]2O[C@@H](Oc3ccccc3/C=C/C(=O)O)[C@H](O)[C@@H](O)[C@@H]2O)cc(OC)c1OC` here?
Its activity is -2.69%.

Which activity does the source give for `CCc1c(-c2ccccc2)c(-c2ccccc2)nn1-c1ccccc1-c1cccc(OCC(=O)O)c1` here?
Its activity is -56%.

With `O=C(O)c1ccc(CN2CCC(CN[C@@H]3C[C@H]3c3ccccc3)CC2)cc1` as the molecule, how does the activity read?
The activity was -0.425%.

`CN(c1ccccc1CNc1nc(Nc2ccc3c(c2)CC(=O)N3)ncc1C(F)(F)F)S(C)(=O)=O` was tested. Which activity did it give?
The activity was -47.3%.

For `COc1cc2ncnc(Nc3ccc(F)c(Cl)c3)c2cc1NC(=O)/C=C/CN1CCCCC1`, which activity is on record?
The activity was -36.6%.

How did the activity turn out when `Cc1cc(O)c(-c2ccc([C@@H](C)CN(C)C)cc2)c2c1[nH]c(=O)c1sccc12` was run?
Its activity is -64.6%.

For `COc1cc2nc(N3CCC(N4CCCCC4)CC3)nc(NC3CCCCCC3)c2cc1OC`, which activity is on record?
The activity was -54.7%.

With `COc1cc2c(NC3CCN(CC4CCCCC4)CC3)nc(N3CCCN(C(C)C)CC3)nc2cc1OCCCN1CCCCC1` as the molecule, how does the activity read?
The activity was -18.7%.

Which activity does the source give for `C=C1C(=O)OC2C1CCC(=C)C1CC(OC(C)=O)C(=C)C12` (centres undefined) here?
The activity was -9.15%.

`CC1(C)CC[C@]2(C(=O)O[C@@H]3O[C@H](CO)[C@@H](O)[C@H](O)[C@H]3O)CC[C@]3(C)C(=CCC4[C@@]5(C)C[C@@H](O)[C@H](O)[C@@](C)(CO)C5CC[C@]43C)C2[C@@H]1O` (some centres undefined) was tested. Which activity did it give?
The activity was -4%.

With `Oc1ccc(CNc2ccccc2F)c2cccnc12` as the molecule, how does the activity read?
Its activity is -0.361%.

For `C=C(C)C1Cc2cc(C(=O)OC3OC(CO)C(O)C(O)C3O)ccc2O1` (centres undefined), which activity is on record?
Its activity is -2.77%.

How did the activity turn out when `CN(C)C/C=C/C(=O)Nc1cccc(C(=O)Nc2ccc(Nc3nccc(-c4cccnc4)n3)cc2)c1` was run?
The activity was -7.5%.

How did the activity turn out when `CCOC(=O)CCN(C(=O)c1ccc2c(c1)nc(CNc1ccc(C(=N)N)cc1)n2C)c1ccccn1` was run?
Its activity is -8.7%.

`CN(C)C/C=C/C(=O)Nc1cccc(C(=O)Nc2cccc(Nc3ncc(Cl)c(-c4c[nH]c5ccccc45)n3)c2)c1` was tested. Which activity did it give?
Its activity is -56%.

How did the activity turn out when `CN1CCN(C(=O)c2ccc3cc(CCNc4ncnc5ccc(C#N)cc45)ccc3c2)CC1` was run?
The activity was -11.9%.

How did the activity turn out when `CCN1CCN(Cc2ccc(NC(=O)Nc3ccc(Oc4cc(NC)ncn4)cc3)cc2C(F)(F)F)CC1` was run?
The activity was -7.66%.

Which activity does the source give for `CC/C=C\CCO[C@@H]1O[C@H](CO)[C@@H](O)[C@H](O)[C@H]1O` here?
The activity was 1.9%.

With `CNS(=O)(=O)CC1CCC(N(C)c2ncnc3[nH]ccc23)CC1` (centres undefined) as the molecule, how does the activity read?
Its activity is -58.2%.

How did the activity turn out when `Cc1cc(=O)oc2c(C=O)c(O)ccc12` was run?
Its activity is -24%.

— PubChem BioAssay (NCATS)
